# NLRP3 yeast inh = blocks the NALP3 inflammasome reconstituted in yeast. actives 0.39% (n = 330,000). Yeast reconstituted NLRP3/ASC/caspase-1, beta-gal luminescence, 24 h. inhibition, % at 10 µM. AID 2825;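 active = inhibition of 50% or more; inactive = inhibition below 50%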
# tim10-1 inh = inhibits growth of tim10-1 mutant yeast; inhibition, % at 20 µM; S. cerevisiae tim10-1 ts strain growth, BacTiter-Glo, 24 h; actives 2.2% (n = 330,000);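 active = inhibition of at least 40%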;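 note: mutant grown at 25 °C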
# TIM10 inh = growth inhibitors of TIM10 yeast strain; S. cerevisiae TIM10 strain growth, BacTiter-Glo luminescence, 24 h; inhibition, % at 10 µM; actives 1.4% (n = 330,000);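 active = inhibition of 40% or more at the single tested concentration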;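 note: wild-type TIM10 isogenic control strain grown at permissive 25 °C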
# SKKanGAS inh = blocks kanamycin growth of S. pyogenes SKKanGAS strain; BacTiter-Glo, 6 h; inhibition, % at 7.5 µM; actives 1.3% (n = 300,000);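 active = mean replicate score, as percent of positive control median, at least 50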;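 note: strain carries kanamycin resistance gene driven by streptokinase promoter and grows in 40 µg/ml kanamycin; loss of luminescence reflects streptokinase promoter inhibition or plain growth inhibition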
# PfHsp90 set2 = reduces growth (ATP signal) of yeast expressing P. falciparum Hsp90. actives 0.32% (n = 310,000). inhibition, % at 9.4 µM. S. cerevisiae expressing PfHsp90, BacTiter-Glo ATP, 48 h; yeast lacking PDR1 and PDR3 efflux regulators;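 active = every replicate shows inhibition above about 80%, whatever the replicate mean, limit read from the data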
# tim23-1 inh = inhibits growth of tim23-1 mutant yeast. S. cerevisiae tim23-1 growth, BacTiter-Glo luminescence, 24 h. inhibition, % at 20 µM. actives 1.3% (n = 330,000);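 active = growth inhibition of the mutant yeast at or above 50%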;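 note: temperature-sensitive mutant grown at 25 °C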
# Numbers stand for hits; 0 = inactive; - = no result shown. Sampled rows, rich in hits. Any-hit rate of the full collection: about 4.6%.
SMILES,NLRP3 yeast inh,tim10-1 inh,TIM10 inh,SKKanGAS inh,PfHsp90 set2,tim23-1 inh
O=c1[nH]c(CN2CC=C(c3ccccc3)CC2)nc2scc(-c3ccccc3)c12,0,0,0,64.2,0,0
CCCCCn1c(=O)c(C(=O)Nc2ccccn2)c(O)c2ccccc21,0,0,0,0,0,0
CCCCn1c(=O)c(C(=O)NCCc2ccccc2)c(O)c2ccccc21,0,0,0,54.5,0,0
CC1C(OC(=O)CCC(=O)NC(C)(C)CO)O[C@H]2OC3(C)CC[C@H]4[C@H](C)CCC1C24OO3 (stereo partly drawn),0,0,0,0,0,0
S=C(NC1CCCCC1)N1CCC(c2cnc[nH]2)CC1,0,0,0,0,0,0
CC(=O)N1N=C(c2c(O)n(C)c(=O)n(C)c2=O)CC1c1ccccc1 (stereo not drawn),0,0,0,51.4,0,0
Oc1cc(Cl)c(Cl)c(Cl)c1,-,-,-,-,0,-
CC(NC(=O)Cc1cccc2ccccc12)C(=O)N1CCC(=O)CC1 (stereo not drawn),0,0,0,0,0,0
COCCNC(=O)c1c(NC(=O)c2ccco2)n(Cc2ccccc2)c2nc3ccccc3nc12,0,0,0,68.0,0,0
CN1CCc2cc3c(cc2C1)OCO3,-,-,-,-,0,-
CC1CCC(C(C)C)C(OC(=O)COC(=O)c2ccccc2N)C1 (stereo not drawn),0,0,0,67.4,0,0
O=C(N/N=C/c1c(O)n(C2CCCCC2)c(=S)[nH]c1=O)c1ccccc1,0,0,0,80.3,0,0
CCCCCn1c(=O)c(C(=O)NCc2ccncc2)c(O)c2ccccc21,0,0,0,78.0,0,0
C=CCn1c(O)c(C(CC)=Nc2ccc(N(C)C)cc2)c(=O)[nH]c1=O,0,0,0,57.1,0,0
CCCCCn1c(=O)c(C(=O)Nc2ccccc2)c(O)c2ccccc21,0,0,0,0,0,0
COc1ccc(CCn2c(O)c(C=NCCN3CCCCC3)c(=O)[nH]c2=O)cc1OC,0,0,0,0,0,0
COC(=O)C1=C(c2ccc3ccccc3c2)C[C@@H]2CC[C@H]1N2C,0,0,0,-,0,0
COc1ccc(C2=CC(c3ccc(OC)c(OC)c3)c3c(c4ccccc4oc3=O)O2)cc1OC (stereo not drawn),0,0,0,0,0,0
O=C(Nc1nccs1)c1c(O)c2c(n(Cc3ccco3)c1=O)CCCC2,0,0,0,55.0,0,0
CC(=O)N1N=C(c2cccnc2)CC1c1ccccc1O (stereo not drawn),0,0,0,0,0,0
Cc1ccc(-c2cc(-c3ccc(C)cc3)[n+](-c3ccc(C(=O)[O-])cc3)c(-c3ccc(C)cc3)c2)cc1,0,0,0,77.9,0,0
O=c1[nH]c(CN2CC=C(c3ccccc3)CC2)nc2cc(C(F)(F)F)ccc12,0,0,0,0,0,0
COc1ccccc1NC(=O)COC(=O)c1cn(C)c2ccccc12,0,0,0,-,0,0
CCCCC(=O)N/N=C/c1c(O)n(Cc2ccco2)c(=O)[nH]c1=O,0,0,0,0,0,0
CC(=O)c1cn(CCCOc2ccccc2)c2ccccc12,0,0,0,0,0,0
SMILES,NLRP3 yeast inh,tim10-1 inh,TIM10 inh,SKKanGAS inh,PfHsp90 set2,tim23-1 inh
CC1CN1P(=O)(Oc1ccccc1)N1CC1C (stereo not drawn),-,-,-,-,0,-
CN1C(=O)C(O)N=C(c2ccccc2)c2ccccc21 (stereo not drawn),0,0,0,0,0,0
CCCCCCn1c(=O)c(C(=O)Nc2c(C)n(C)n(-c3ccccc3)c2=O)c(O)c2ccccc21,0,0,0,88.5,0,0
O=[N+]([O-])c1oc2ccc3ccccc3c2c1CCO,-,-,-,-,136.4,-
Clc1ccc(C(Cn2ccnc2)OCc2csc3c(Cl)cccc23)c(Cl)c1 (stereo not drawn),0,0,0,-,86.1,0
CCOC(=O)c1ccc(-[n+]2c(-c3ccccc3)cc(-c3ccccc3)cc2-c2ccccc2)cc1,0,0,0,0,0,0
CCCCn1c(=O)c(C(=O)Nc2ccccn2)c(O)c2ccccc21,0,0,0,52.7,0,0
CCCCCCn1c(=O)c(C(=O)Nc2nc(CC(=O)OCC)cs2)c(O)c2ccccc21,0,0,0,0,0,0
CCCCCCn1c(=O)c(C(=O)Nc2cnccn2)c(O)c2ccccc21,0,0,0,64.3,0,0
CN(C)C(=S)SSC(=S)N(C)C,-,-,-,0,108.2,-
COC(=O)C1=C(C(=O)OC)C2OC1c1cc3ccccc3cc12,-,-,-,-,132.1,-
COC1CCC(OC2CC(C3(C)CCC4(CC(O)C(C)C(C(C)/C=C(\C)C(=O)C(C)CC(C)C(=O)O)O4)O3)OC3(OC(C4OC(O)(CO)C(C)CC4C)CC3C)C2C)OC1C (stereo not drawn),-,-,-,-,105.7,-
C=CCN1CCC2(C)c3cc(O)ccc3CC1C2C (stereo not drawn),0,0,0,0,0,0
CC1=C(O)C(=O)C=C2C1=CC=C1C2(C)CCC2(C)C3CC(C)(C(=O)O)CCC3(C)CCC12C (stereo not drawn),-,-,-,-,125.3,-
CCC(=O)N1N=C(c2c(O)n(CCc3ccccc3)c(=O)[nH]c2=O)CC1c1ccc(OC)c(OC)c1 (stereo not drawn),0,0,0,100.2,-,0
COc1ccc(CCNC(=O)c2c(N)n(CCN3CCOCC3)c3nc4ccccc4nc23)cc1,0,0,0,50.5,0,0
Cc1c(C(=O)C(=O)N2CCC3(CC2)OCCO3)c2ccccc2n1C,0,0,0,0,0,0
CCCCn1c(=O)c(C(=O)NCc2ccc(Cl)cc2)c(O)c2ccccc21,0,0,0,0,0,0
O=C1NC(=S)NC(=O)C1=Cc1ccc(Br)s1,0,0,0,0,123.3,0
O=c1[nH]c(=O)n(-c2ccc(Cl)cc2)c(O)c1C=NCCN1CCCCC1,0,0,0,0,0,0
Clc1ccc(CCC(Cn2ccnc2)Sc2c(Cl)cccc2Cl)cc1 (stereo not drawn),0,0,0,-,88.0,0
C[n+]1c(-c2ccccc2)c2cc(N)ccc2c2ccc(N)cc21,0,0,0,100.2,0,0
O=C(N/N=C/c1c(O)n(CCc2ccccc2)c(=O)[nH]c1=O)c1ccccc1,0,0,0,54.9,-,0
CC(Cc1ccccc1)NC(=O)CCCCC(=O)NC(C)Cc1ccccc1 (stereo not drawn),0,0,0,0,0,0
Cc1ccc(NC2=NCCCS2)cc1Cl,0,0,0,0,0,0
CCOC(=O)Cc1csc(NC(=O)c2c(O)c3ccccc3n(CCC(C)C)c2=O)n1,0,0,0,67.8,0,0
Nc1ccc2ccc3cccc[n+]3c2c1,0,0,0,0,0,0
Oc1cc(Cl)c(Cl)c(Cl)c1Cl,-,-,-,-,104.2,-
COc1ccc(OC)c(N=Cc2c(O)n(Cc3ccccc3)c(=S)[nH]c2=O)c1,0,0,0,50.7,0,0

# Screening results (PubChem)
